# Records with an inconclusive call do not appear. Activity calls are given as the source filed them. Unless noted, the call rests on the fitted dose curve; in most records, active means well fitted curve in the direction sought with a large enough effect; inconclusive means small, poorly fitted or top-dose-only effect, or another doubt; inactive means no such curve, though single readings can be large; an effect the other way counts as inactive or inconclusive.
# Biological target: Cytochrome P450 2C9 (Homo sapiens) (UniProt P11712)
# Experiment: Cytochrome P450 family 2 subfamily C member 9 (CYP2C9) small molecule antagonists: luciferase biochemical (cell-free) qHTS assay (AID 1645842; active means well fitted curve in the direction sought with a large enough effect in the repeat runs; an effect the other way counts as inactive or inconclusive; further: nearly all actives have a fitted effect of over 55% in size)
# Settings: P450-Glo CYP2C9 enzyme assay, luciferin luminescence; series mostly up to 57.4 µM; activity change, negative = inhibition: at the top concentration
# Outline: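 Luminescence, after 20 min with luciferin detection reagent, reflected CYP2C9 turnover during a 1 h NADPH-driven reaction at 37C. Enzyme-substrate mix contained 0.4% bovine serum albumin and was preincubated with compound 10 min at room temperature.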
# On the % scale 0 is the no-effect control and ±100 the full control effect; potency means the concentration at half of the fitted maximal effect.
# Cytochrome P450 2C9 (Homo sapiens), sequence (P11712 whole entry, looked up): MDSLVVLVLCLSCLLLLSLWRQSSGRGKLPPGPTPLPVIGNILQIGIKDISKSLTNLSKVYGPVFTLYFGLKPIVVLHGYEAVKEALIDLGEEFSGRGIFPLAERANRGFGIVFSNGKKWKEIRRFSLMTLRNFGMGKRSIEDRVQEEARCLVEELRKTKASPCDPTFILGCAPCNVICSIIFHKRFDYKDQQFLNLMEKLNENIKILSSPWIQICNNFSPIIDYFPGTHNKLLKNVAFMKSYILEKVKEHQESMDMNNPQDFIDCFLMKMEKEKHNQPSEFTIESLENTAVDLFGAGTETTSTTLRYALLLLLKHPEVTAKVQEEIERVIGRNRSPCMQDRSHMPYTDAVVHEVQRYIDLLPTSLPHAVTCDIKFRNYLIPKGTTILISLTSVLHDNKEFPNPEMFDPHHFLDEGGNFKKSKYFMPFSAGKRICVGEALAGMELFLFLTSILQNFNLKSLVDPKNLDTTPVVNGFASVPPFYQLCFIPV
Compound,"activity change, negative = inhibition",Potency
CCCCCCn1c(=O)c2c(ncn2C)n(C)c1=O,2.28% (inactive),
[O-][n+]1cccc(/C(Cl)=N/OC[C@@H](O)CN2CCCCC2)c1,3.8% (inactive),
O=C1Cc2cc(Cl)ccc2N1,,11 µM (active)
N[C@@H](Cc1cc(I)c(O)c(I)c1)C(=O)O,,15.5 µM (active)
O=C(c1cc(O)c(O)c(O)c1)c1ccc(O)c(O)c1O,15.4% (inactive),
OCCc1ccccc1,9.02% (inactive),
N#CSCC(=O)O,8.08% (inactive),
CCOC(=O)[C@H](CCc1ccccc1)N[C@@H](C)C(=O)N(CC(=O)O)C1Cc2ccccc2C1,,19.5 µM (active)
COc1ccc2cc(C=O)ccc2c1,,12.3 µM (active)
CC(C)(C)c1ccc(C(=O)CCCCl)cc1,-3.5% (inactive),
COc1cc(S(N)(=O)=O)cc(C(=O)O)c1OC,-0.398% (inactive),
CO[C@@H]1[C@@H](O[C@@H]2O[C@H](C)[C@@H](O[C@H]3C[C@@](C)(O)[C@@H](O)[C@H](C)O3)[C@H](N(C)C)[C@H]2O)[C@@H](CC=O)C[C@@H](C)[C@@H](O[C@@H]2CC[C@H](N(C)C)[C@@H](C)O2)/C=C/C=C/C[C@@H](C)OC(=O)C[C@H]1OC(C)=O,-9.73% (inactive),
CCc1cccc2c(CCO)c[nH]c12,-8.5% (inactive),
CCc1cc2cc(OC)c(OC)cc2c(Cc2ccccc2)n1,,15.5 µM (active)
CCN1CCN(c2cc(-c3ccc(F)cc3)c3c(n2)CCCCCC3)CC1,0.806% [at 23.9 µM] (inactive),
Nc1ccc(C(=O)N2CC3CC(CN(Cc4ccccc4)C3)C2)cc1,-0.717% (inactive),
COc1ccccc1OCC1CNC(=O)O1 (centres undefined),24.8% (inactive),
CCOC(=O)C1=C(C)NC(C)=C(C(=O)OCC)C1c1ccccc1/C=C/C(=O)OC(C)(C)C,,0.49 µM (active)
Oc1ccccc1-c1nnco1,15.1% (inactive),
CC1(C)S[C@@H]2[C@H](NC(=O)C(c3ccccc3)S(=O)(=O)O)C(=O)N2[C@H]1C(=O)O (some centres undefined),6.7% (inactive),
CC(C)(C)NCC(O)COc1ccccc1OCC1CCCO1 (centres undefined),-8.45% (inactive),
O=C1NC(c2ccccc2)(c2ccccc2)C(=O)N1COP(=O)(O)O,12% (inactive),

# System: not listed separately
# Experiment: Primary qHTS for inhibitors of nuclear receptor binding SET domain protein 2 (NSD2) in an isogenic RCH-ACV NSD2 p.E1099K mutant (9B) (AID 1645876); further: nearly all actives have a fitted effect of over 70% in size
# Settings: RCH-ACV NSD2 E1099K (9B) viability, CellTiter-Glo, 72 h; series mostly up to 44.9 µM; activity change, negative = viability loss: at the top concentration
Compound,outcome,Potency,"activity change, negative = viability loss"
CCOc1ccccc1OCC1CNCCO1 (centres undefined),inactive,,
Cc1nc(C2CCCCC2)c(-c2ccc(S(N)(=O)=O)c(F)c2)o1,,11.9 µM (active),
C[C@@H](C1=C(CCN(C)C)Cc2ccccc21)c1ccccn1,,,-20.7% (inactive)
CCCCC(CC)COC(=O)c1ccccc1C(=O)O (centres undefined),,,-9.16% [at 91.9 µM] (inactive)
CC(C)Cc1ccc(C(C)C(=O)OCc2ccccn2)cc1 (centres undefined),inactive,,
C/C(=N/NC(=O)c1ccncc1)C(=O)O,,,-1.15% (inactive)
O=C1Nc2ccccc2C1(c1ccc(O)cc1)c1ccc(O)cc1,,21.1 µM (active),
CCCCCCOC(=O)NC(=N)c1ccc(NCc2nc3cc(C(=O)N(CCC(=O)OCC)c4ccccn4)ccc3n2C)cc1,,18.6 µM (active),
C[C@@]12CCC[C@H]1[C@@H]1CC[C@H]3C[C@@H](O)CC[C@]3(C)[C@H]1CC2,inactive,,
CCCCCCn1c(=O)c2c(ncn2C)n(C)c1=O,,,4.89% (inactive)
[O-][n+]1cccc(/C(Cl)=N/OC[C@@H](O)CN2CCCCC2)c1,,,6.14% (inactive)
O=C1Cc2cc(Cl)ccc2N1,inactive,,
N[C@@H](Cc1cc(I)c(O)c(I)c1)C(=O)O,,,3.64% (inactive)
O=C(c1cc(O)c(O)c(O)c1)c1ccc(O)c(O)c1O,,2.37 µM (active),
OCCc1ccccc1,inactive,,
COc1ccc2cc(C=O)ccc2c1,,,-22.1% (inactive)
CC(C)(C)c1ccc(C(=O)CCCCl)cc1,,,-6.3% (inactive)
COc1cc(S(N)(=O)=O)cc(C(=O)O)c1OC,,,-3.63% (inactive)
CCc1cccc2c(CCO)c[nH]c12,,,-8.07% (inactive)
CCc1cc2cc(OC)c(OC)cc2c(Cc2ccccc2)n1,,23.7 µM (active),
CCN1CCN(c2cc(-c3ccc(F)cc3)c3c(n2)CCCCCC3)CC1,,,3.99% [at 17.3 µM] (inactive)
Nc1ccc(C(=O)N2CC3CC(CN(Cc4ccccc4)C3)C2)cc1,,,2.11% (inactive)
COc1ccccc1OCC1CNC(=O)O1 (centres undefined),,,9.41% (inactive)
CCOC(=O)C1=C(C)NC(C)=C(C(=O)OCC)C1c1ccccc1/C=C/C(=O)OC(C)(C)C,,21.1 µM (active),
Oc1ccccc1-c1nnco1,,,2.44% (inactive)
CC1(C)S[C@@H]2[C@H](NC(=O)C(c3ccccc3)S(=O)(=O)O)C(=O)N2[C@H]1C(=O)O (some centres undefined),,,-11.2% (inactive)
CC(C)(C)NCC(O)COc1ccccc1OCC1CCCO1 (centres undefined),,,7.55% (inactive)
O=C1NC(c2ccccc2)(c2ccccc2)C(=O)N1COP(=O)(O)O,inactive,,

# System: not listed separately
# Experiment: Primary qHTS for inhibitors of nuclear receptor binding SET domain protein 2 (NSD2) in an RCH-ACV wild type WT cells (2C) (AID 1645877); further: nearly all actives have a fitted effect of over 70% in size
# Settings: RCH-ACV (leukaemia line) NSD2 WT (2C) viability, CellTiter-Glo, 72 h; series mostly up to 44.9 µM; activity change, negative = cell killing: at the top concentration
Compound,"activity change, negative = cell killing",Potency,outcome
CCOc1ccccc1OCC1CNCCO1 (centres undefined),3.57% (inactive),,
Cc1nc(C2CCCCC2)c(-c2ccc(S(N)(=O)=O)c(F)c2)o1,,13.3 µM (active),
CC(C)Cc1ccc(C(C)C(=O)OCc2ccccn2)cc1 (centres undefined),4.13% (inactive),,
C/C(=N/NC(=O)c1ccncc1)C(=O)O,3.86% (inactive),,
O=C1Nc2ccccc2C1(c1ccc(O)cc1)c1ccc(O)cc1,,16.8 µM (active),
C[C@@]12CCC[C@H]1[C@@H]1CC[C@H]3C[C@@H](O)CC[C@]3(C)[C@H]1CC2,0.482% (inactive),,
CCCCCCn1c(=O)c2c(ncn2C)n(C)c1=O,-3.32% (inactive),,
[O-][n+]1cccc(/C(Cl)=N/OC[C@@H](O)CN2CCCCC2)c1,,,inactive
O=C1Cc2cc(Cl)ccc2N1,2.25% (inactive),,
N[C@@H](Cc1cc(I)c(O)c(I)c1)C(=O)O,-4.66% (inactive),,
O=C(c1cc(O)c(O)c(O)c1)c1ccc(O)c(O)c1O,,13.3 µM (active),
OCCc1ccccc1,,,inactive
COc1ccc2cc(C=O)ccc2c1,-16% (inactive),,
CC(C)(C)c1ccc(C(=O)CCCCl)cc1,,,inactive
COc1cc(S(N)(=O)=O)cc(C(=O)O)c1OC,,,inactive
CCc1cccc2c(CCO)c[nH]c12,6.05% (inactive),,
CCN1CCN(c2cc(-c3ccc(F)cc3)c3c(n2)CCCCCC3)CC1,,,inactive [at 17.3 µM]
Nc1ccc(C(=O)N2CC3CC(CN(Cc4ccccc4)C3)C2)cc1,-3.73% (inactive),,
COc1ccccc1OCC1CNC(=O)O1 (centres undefined),7% (inactive),,
CCOC(=O)C1=C(C)NC(C)=C(C(=O)OCC)C1c1ccccc1/C=C/C(=O)OC(C)(C)C,,16.8 µM (active),
Oc1ccccc1-c1nnco1,,,inactive
CC1(C)S[C@@H]2[C@H](NC(=O)C(c3ccccc3)S(=O)(=O)O)C(=O)N2[C@H]1C(=O)O (some centres undefined),3.91% (inactive),,
CC(C)(C)NCC(O)COc1ccccc1OCC1CCCO1 (centres undefined),0.99% (inactive),,
O=C1NC(c2ccccc2)(c2ccccc2)C(=O)N1COP(=O)(O)O,0.731% (inactive),,

# — PubChem BioAssay (NCATS)
